# Source: ChEMBL document CHEMBL3433997, “St. Jude Leishmania screening dataset” (2016)
# Molecular target: Solute carrier family 2, facilitated glucose transporter member 1 (Homo sapiens) (UniProt P11166)
# Assay: ST_JUDE_LEISH: Cytotoxicity at 2uM final concentration against transgenic Leishmania Mexicana promastigotes LmGLUT1 that are glucose transport deficient and complemented with the human glucose transporter GLUT1. Activity is measured by DNA content using SYBR green in vitro
# Type: functional
# Solute carrier family 2, facilitated glucose transporter member 1 (Homo sapiens), sequence (P11166 whole entry): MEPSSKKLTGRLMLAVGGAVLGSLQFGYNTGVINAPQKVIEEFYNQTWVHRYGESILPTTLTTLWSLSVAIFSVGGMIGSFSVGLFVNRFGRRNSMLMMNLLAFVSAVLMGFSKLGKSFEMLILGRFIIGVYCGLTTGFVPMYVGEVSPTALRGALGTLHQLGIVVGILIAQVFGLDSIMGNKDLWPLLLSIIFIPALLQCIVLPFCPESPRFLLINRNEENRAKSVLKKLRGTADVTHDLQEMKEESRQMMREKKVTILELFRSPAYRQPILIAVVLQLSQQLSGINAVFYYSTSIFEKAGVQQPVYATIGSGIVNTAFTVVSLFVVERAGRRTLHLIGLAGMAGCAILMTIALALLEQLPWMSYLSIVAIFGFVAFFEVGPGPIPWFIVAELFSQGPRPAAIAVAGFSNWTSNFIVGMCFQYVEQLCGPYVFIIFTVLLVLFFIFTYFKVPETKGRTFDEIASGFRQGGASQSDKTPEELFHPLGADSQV
row,Structure (SMILES),inhibition [%]
1,Nc1nc(N)c2c(ccc3[nH]c(-c4ccccc4Cl)nc32)n1,77.1
2,c1ccc(-c2nnc(-c3ccccn3)nc2NC2CCCCC2)cc1,80
3,CC1(C)N=C(N)N=C(Nc2ccc(F)c(F)c2)N1,0.74
4,Cc1ccccc1C1CCN(C2CCC(NC(=O)/C=C/c3cc(F)cc(F)c3)CC2)CC1 (stereo not given),-1.34
5,CCOc1ccc(Br)cc1/C=C/C(=O)Nc1ccc(C2CCN(C)CC2)cc1,9.52
6,Cc1ccccc1C1CCN(C2CCC(NC(=O)c3cc(-c4ccc(Cl)cc4)cs3)CC2)CC1 (stereo not given),2.23
7,COc1ccc(CNC(=O)Nc2cccc(-c3csc(NC(=N)N)n3)c2)cc1,-2.22
8,CNC(=O)c1cnc(Nc2ccc(N3CCN(C)CC3)c(C)c2)nc1NC,-0.78
9,O=C1NC(=O)C(c2cccc(NC(=O)c3ccncc3)c2)=C1c1ccccc1,1.05
10,Cc1ccc(O)c(-c2cc(C(=O)Nc3ccc(S(=O)(=O)N4CCCC(C)C4)cc3)[nH]n2)c1 (stereo not given),-0.03
11,CCOC(=O)CCCc1cc(NC2CCN(C)CC2)nc(Nc2ccc(OC)cc2)n1,-0.13
12,Cc1c(C)n(Cc2ccccc2)c2ncnc(OC3CCN(CC(=O)NCC4CC4)CC3)c12,1.84
13,N=c1c(C(=O)NCc2ccccc2)cc2c(=O)n3ccccc3nc2n1CCc1ccccc1,3.5
14,COc1nc2c(N3CCN(CCNCc4ccc5c(n4)NC(=O)CS5)CC3)ccnc2cc1F,0.45
15,C=CCOC(=O)N1CCC(CNCc2cccc(-c3cccc(-c4nc5cc(F)ccc5[nH]4)c3)c2)C1 (stereo not given),1.39
16,Cc1c(C(=O)C2CC2CN2CCC(N3CCCC3)CC2)sc2ccccc12 (stereo not given),7.33
17,Cc1cc(CN2CC[C@H](NC(=O)c3ccc(Cl)c(Cl)c3)C2)ccc1OCCN1CCNCC1,-0.62
18,N=C(N)NN=CC(=O)Nc1cc([N+](=O)[O-])cc([N+](=O)[O-])c1,8.23
19,CN(CC(=O)Nc1cc(C(F)(F)F)ccc1-n1cncn1)Cc1nc2ccccc2s1,2.07
20,CC(C)c1ccc(NC(=O)c2ccc(C(=O)NCC3CCN(CC4CCCCC4)CC3)cc2)cc1,3.12

row,Structure (SMILES),inhibition [%]
1,Cc1cc(OC(C)C(=O)N2CCc3ccccc32)ccc1Cl (stereo not given),4.58
2,Cc1cc(Nc2ccc(Cl)c(Cl)c2)n2nc(C)nc2n1,-1.71
3,CCC1CN2CCc3c([nH]c4ccccc34)[C@@H]2C[C@@H]1CC1NCCc2cc(OC)c(OC)cc21 (stereo not given in full),-0.82
4,O=C(Nc1nc(-c2cc(F)ccc2F)cs1)c1cncc(Br)c1,4.6
5,CN1CCCN(Cc2cccc(-c3cccc(NC(=O)c4cccc(C#N)c4)c3)c2)CC1,12.8
6,C=CCn1c(Sc2ccc(C#N)c([N+](=O)[O-])c2)nnc1-c1ccc(Cl)cc1,5.68
7,CN1CCN(CC2(Nc3nccc(NCc4ccc(Cl)cc4Cl)n3)CCCCC2)CC1,6.66
8,CCOc1ccc(C(=O)N2CCOC(CCN3CCC4(CCc5ccccc54)CC3)(c3ccc(Cl)c(Cl)c3)C2)cc1 (stereo not given),5.41
9,Nc1nccc2ccc(-c3ccc4nccn4c3)cc12,3.49
10,Cc1cccc2nc(-c3cccc(-c4cccc(NC(=O)c5c[nH]cn5)c4)c3)[nH]c12,1.5
11,Cn1cncc1CNCc1ccc(-c2cccc(-c3nc4ccccc4[nH]3)c2)cc1,-1.06
12,CCCN(Cc1nnc(-c2cccs2)o1)C(=O)C1COc2ccccc2O1 (stereo not given),1.59
13,Cc1cc(OCCCN2CCC(NS(=O)(=O)c3ccc(Cl)c(Cl)c3)C2)c2ccccc2n1 (stereo not given),3.81
14,c1ccc(C(c2ccccc2)N2CCN(C(c3cccnc3)c3nnnn3C3CCCC3)CC2)cc1 (stereo not given),4.64
15,Cc1ccc(-c2cccc3c(NC(=O)Nc4ccc5nccc(N6CCN(C)CC6)c5c4)cccc23)cn1,0.51
16,Cc1cccc2nc(-c3ccc(-c4ccc(NC(=O)Nc5ccc(F)c(F)c5F)cc4)s3)[nH]c12,1.26
17,COc1ccc(C(=O)Nc2cc(Cl)c3c(c2)C2CCCN2CC3)cc1C(F)(F)F (stereo not given),3.22
18,Cc1cccc2nc(-c3ccc(-c4cccc(CN5CCCCC5)c4)s3)[nH]c12,5.63
19,COc1cc(OC)cc(C(=O)Nc2cccc(-c3cn4ccc(C)cc4n3)c2)c1,6.3
20,CC(C)N1CCCN(C(=O)C2CCN(c3ccc(C(=O)N4CCCC4)cn3)CC2)CC1,5.32
